# HP1b binding inh – blocks HP1-beta chromodomain binding to methylated histone tails; P83916; AlphaScreen HP1-beta / biotin-H3K9me3 peptide binding; Potency, µM (series often up to 114 µM), without a hit: top-dose activity change, negative = inhibition, actives largely listed as inhibitors; 390,000 tested, 0.56% active; AID 540317; note: potency is the fitted concentration of half-maximal effect; nearly all actives have a fitted effect of over 70% in size
#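 Compound inhibition of the preformed complex between 50 nM HP1-beta and 50 nM biotinylated H3K9me3 peptide was read by AlphaScreen. Buffer was PBS pH 7.4 with 0.01% Tween-20. Incubations ran 30 min at room temperature, with 10 ug/mL donor/acceptor beads.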
# Six1-Eya2 inh – inhibitors of human Six1/Eya2 interaction; 360,000 tested, 0.56% active; AID 651725; activity change, % (test concentration not listed); AlphaScreen GST-Six1/His-Eya2 binding, biochemical; active compounds read low; Q15475+O00167; in the data active = activity change below about -65%; inconclusive = mostly about -30% to -63%; note: % is set by controls: 0 for no effect and ±100 for the full control effect
#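 Compounds are tested against tagged Six1 and Eya2 proteins bridged by glutathione donor and nickel acceptor beads; after a one-hour incubation at 37 °C without light, AlphaScreen emission is recorded.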
# BAZ2B inh – blocks human BAZ2B | AID 504333 | AlphaScreen BAZ2B-H3K14Ac peptide displacement | Potency, µM (doses to about 114 µM), for inactives: at the top dose activity change, negative = inhibition, most hits filed as inhibitors | 360,000 tested, 4.4% active; note: potency is the fitted concentration of half-maximal effect; % is set by controls: 0 for no effect and ±100 for the full control effect; nearly all actives have a fitted effect of over 60% in size
# Target sequence (Q9UIF8 whole entry, looked up): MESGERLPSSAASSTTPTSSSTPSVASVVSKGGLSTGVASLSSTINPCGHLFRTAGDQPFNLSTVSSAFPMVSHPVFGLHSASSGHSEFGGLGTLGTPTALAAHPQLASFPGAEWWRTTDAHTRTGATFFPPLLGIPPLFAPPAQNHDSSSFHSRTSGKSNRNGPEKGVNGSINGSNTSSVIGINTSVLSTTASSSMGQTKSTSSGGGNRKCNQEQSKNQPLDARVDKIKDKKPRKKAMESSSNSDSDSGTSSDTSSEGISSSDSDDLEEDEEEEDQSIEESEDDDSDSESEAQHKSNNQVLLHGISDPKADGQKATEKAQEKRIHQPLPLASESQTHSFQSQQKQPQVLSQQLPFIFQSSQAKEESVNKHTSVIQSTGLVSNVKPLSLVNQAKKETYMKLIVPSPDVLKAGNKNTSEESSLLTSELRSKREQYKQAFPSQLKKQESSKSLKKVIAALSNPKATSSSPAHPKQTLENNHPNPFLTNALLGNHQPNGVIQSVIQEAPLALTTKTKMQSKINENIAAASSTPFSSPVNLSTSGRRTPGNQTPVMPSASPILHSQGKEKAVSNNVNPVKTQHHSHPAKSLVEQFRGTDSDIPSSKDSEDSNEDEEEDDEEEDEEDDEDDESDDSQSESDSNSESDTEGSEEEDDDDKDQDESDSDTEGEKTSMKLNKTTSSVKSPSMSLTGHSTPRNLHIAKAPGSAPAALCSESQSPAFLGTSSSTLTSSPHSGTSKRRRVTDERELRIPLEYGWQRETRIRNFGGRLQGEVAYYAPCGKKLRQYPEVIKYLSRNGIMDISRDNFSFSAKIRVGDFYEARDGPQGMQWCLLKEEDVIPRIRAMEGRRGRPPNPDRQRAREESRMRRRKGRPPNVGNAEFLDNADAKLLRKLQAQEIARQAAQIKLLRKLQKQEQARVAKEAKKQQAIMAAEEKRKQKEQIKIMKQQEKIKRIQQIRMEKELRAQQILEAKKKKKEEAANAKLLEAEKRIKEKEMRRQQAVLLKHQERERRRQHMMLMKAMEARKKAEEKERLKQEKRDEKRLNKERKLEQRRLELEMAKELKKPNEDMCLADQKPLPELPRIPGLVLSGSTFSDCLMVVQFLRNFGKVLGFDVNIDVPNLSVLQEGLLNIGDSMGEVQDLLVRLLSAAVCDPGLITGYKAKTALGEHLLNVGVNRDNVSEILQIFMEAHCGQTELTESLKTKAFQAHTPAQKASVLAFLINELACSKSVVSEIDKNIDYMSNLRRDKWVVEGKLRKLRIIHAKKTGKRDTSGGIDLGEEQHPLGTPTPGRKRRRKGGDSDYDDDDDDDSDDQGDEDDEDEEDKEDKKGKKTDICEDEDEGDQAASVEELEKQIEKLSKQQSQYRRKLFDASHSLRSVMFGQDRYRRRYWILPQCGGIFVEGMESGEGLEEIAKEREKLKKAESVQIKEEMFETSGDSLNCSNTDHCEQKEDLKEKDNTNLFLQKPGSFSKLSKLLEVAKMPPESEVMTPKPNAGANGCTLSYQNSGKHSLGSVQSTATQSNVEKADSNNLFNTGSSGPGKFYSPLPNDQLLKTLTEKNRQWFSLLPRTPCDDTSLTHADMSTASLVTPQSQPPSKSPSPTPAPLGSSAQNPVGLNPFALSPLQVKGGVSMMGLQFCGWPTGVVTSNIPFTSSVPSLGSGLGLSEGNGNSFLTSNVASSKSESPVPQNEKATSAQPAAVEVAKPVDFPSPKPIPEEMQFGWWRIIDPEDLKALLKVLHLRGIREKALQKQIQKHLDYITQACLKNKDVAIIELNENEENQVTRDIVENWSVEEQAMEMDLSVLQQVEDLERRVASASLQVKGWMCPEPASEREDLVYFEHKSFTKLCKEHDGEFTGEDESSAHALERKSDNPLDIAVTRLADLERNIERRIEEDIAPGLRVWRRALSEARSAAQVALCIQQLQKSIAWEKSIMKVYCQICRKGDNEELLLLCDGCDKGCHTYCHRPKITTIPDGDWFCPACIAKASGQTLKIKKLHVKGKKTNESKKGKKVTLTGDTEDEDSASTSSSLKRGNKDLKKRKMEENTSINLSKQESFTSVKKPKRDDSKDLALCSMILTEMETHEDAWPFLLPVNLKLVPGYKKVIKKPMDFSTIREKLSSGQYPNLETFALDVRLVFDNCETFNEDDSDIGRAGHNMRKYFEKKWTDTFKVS
#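 AlphaScreen displacement: compounds (up to 110uM) incubated 30 min at room temperature with a preformed 50 nM BAZ2B/50 nM biotinylated H3K14Ac peptide complex in PBS pH 7.4 with Tween-20. Donor and acceptor beads at 10 ug/mL final added, 20 min light-protected before reading.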
# CtBP-E1A inh – inhibitors of CtBP/E1A interaction. AlphaScreen GST-E1A/His-CtBP binding, 1536-well; active compounds read low. activity change, % (no concentration beside the values). 340,000 tested, 0.49% active. AID 651724; in the data active = activity change below about -65%; inconclusive = mostly about -30% to -63%; note: % is set by controls: 0 for no effect and ±100 for the full control effect
#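 In 5 uL wells, 23 nL compound meets equimolar GST-E1A and His-CtBP (5X stock 125 nM each) for 2 h, 37 °C. Beads (5X, 50 ug/mL) then 1 h, 37 °C, dark.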
# TDP1 inh – TDP1 (human) enzyme inhibition | Q9NUW8 | recombinant TDP1, AlphaScreen DNA substrate cleavage | Potency, µM (highest dose often 130 µM), for inactives: at the top dose activity change, negative = inhibition, hits mostly inhibitors | 350,000 tested, 0.28% active; note: potency is the fitted concentration of half-maximal effect; % is set by controls: 0 for no effect and ±100 for the full control effect; nearly all actives have a fitted effect of over 40% in size
#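 Enzyme-compound mixtures sat 15 min at room temperature, followed by a 5 min reaction with 15 nM final substrate and 10 min with AlphaScreen beads. Recombinant human Tdp1 was used at 1 nM final.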
# JMJD2A Tudor inh – JMJD2A Tudor domain (human) inhibition; AlphaScreen JMJD2A-Tudor / H3K4me3 peptide binding; Potency, µM (titrated, usually from 114 µM), inactives show at the highest dose activity change, negative = inhibition, usual class: inhibitors; 390,000 tested, 4.4% active; AID 504339; note: potency is the fitted concentration of half-maximal effect; % is set by controls: 0 for no effect and ±100 for the full control effect; nearly all actives have a fitted effect of over 50% in size
# * hit, by the source's call; ? = inconclusive; · = not tested or not shown; ! = a repeat was not active; [ ] = remark or other dose. Shown are actives, neighbours in structure and some others; about 5.3% of the full set was active somewhere. Unless noted, calls come from the whole dose curve; as a rule, active = well fitted inhibition curve with a large enough effect; inconclusive = small, poorly fitted or top-dose-only effect; inactive = no such curve, though single readings can be large or run the other way.
SMILES,HP1b binding inh,Six1-Eya2 inh,BAZ2B inh,CtBP-E1A inh,TDP1 inh,JMJD2A Tudor inh
Cn1c(=S)n(C)c2ccccc21,61.5%,1.2,-18.1%,·,-5.0%,8.3%
N#CCCN1CCN(C(=S)c2ccc(-c3cccc(Cl)c3)o2)CC1,?,?,35.5µM*,?,10.9%,35.5µM*
O=C(CCC1COc2ccccc2O1)Nc1ncccc1O (stereo unspecified),7.5%,?,?,-11.4,4.3%,50.1µM*
COc1ccc(N=Nc2cc(C)c(O)c(CN3CCCCC3)c2)cc1,28.2µM*,?,12.6µM*,?,11.4%,22.4µM*
COc1ccc(-c2nnc3c4ccccc4c(-c4ccccc4)nn23)cc1,36.4%,·,-4.3%,·,4.2%,-11.3%
CCOc1ccc(N2C(=O)CC(Sc3n[nH]c(-c4ccccc4)n3)C2=O)cc1 (stereo unspecified),?,-1.0,-10.6%,·,7.4%,4.47µM*
Fc1ccc(Oc2nc(-c3ccccn3)nc3ccccc23)cc1,16.8%,-12.6,-3.3%,-14.7,5.7%,?
COc1ccc(CNc2nc3c(-c4cccc(C)c4)nnn3c3ccccc23)cc1,26.0%,·,0.9%,·,-1.3%,-4.0%
CC(C)OCc1cc(CN2CCN(c3cccc(C(F)(F)F)c3)CC2)c(O)c2ncccc12,45.2%,·,25.1µM*,·,12.7%,?
COc1cccc(CNC(=O)c2nc(Cn3nc(C)c(Br)c3C)no2)c1,42.6%,·,-16.8%,·,4.7%,-14.9%
CNS(=O)(=O)c1cn(CC(=O)N2CCN(c3cccc(Cl)c3)CC2)cc1S(=O)(=O)NC,4.9%,·,-16.0%,·,-2.8%,-21.0%
Nc1cccc(S(=O)(=O)N2CCN(S(=O)(=O)c3c(F)cccc3F)CC2)c1,·,·,·,·,1.2%,?
O=C1CSC(=Nc2ccc(Cl)cc2)N1,41.3%,-2.6,-25.2%,·,2.5%,-10.5%
O=C(Nc1cccc([N+](=O)[O-])c1)c1ccncc1,27.4%,1.2,1.3%,1.7,0.6%,-4.1%
CN(C)c1ccc(N=Nc2ccccc2C(=O)OCC(=O)N(C)C2CCCCC2)cc1,-24.2%,-23.0,8.91µM*,-18.5,10.3%,?
Cc1ccc(-c2nc(CS(=O)(=O)CC(=O)N3CCN(c4ccccc4)CC3)c(C)o2)cc1,2.6%,·,56.2µM*,·,11.6%,?
COc1ccc(N2CCN(CC(=O)N3c4ccccc4CC3C)CC2)cc1 (stereo unspecified),25.1µM*,-3.7,35.5µM*,-4.9,·,2.82µM*
Cc1ccc(C(=O)COC(=O)c2cc(=O)[nH]c3ccccc23)cc1C,?,8.1,50.1µM*,4.4,-6.0%,-33.0%
COc1ccc(NC2c3ncccc3C(=O)N2Cc2cccs2)cc1 (stereo unspecified),?,0.4,70.8µM*,·,3.1%,?
O=C(CNC1CCCCCC1)Nc1ccc(N2CCCC2)cc1,·,·,?,·,1.0%,·
Cc1cc2c(cc1C)/C(=N/NC(=O)c1ccccn1)CCC2,53.7%,-21.2,50.1µM*,-28.8,-1.2%,-5.6%
O=C1CCc2cc(Cl)c(S(=O)(=O)Nc3ccc(Cl)c(Cl)c3)cc2N1,·,·,·,·,1.2%,-14.2%
C=Cc1ccc(C(=O)N2CCCC(Nc3ccc4c(c3)OCCO4)C2)cc1 (stereo unspecified),-30.0%,-16.7,?,-4.0,9.6%,?
COc1ccc(Cn2c(CCC(=O)Nc3ccc(C)cc3)nc3cccnc32)cc1,8.2%,4.6,-11.9%,-6.8,1.3%,79.4µM*!
COc1ccc(OC)c(NC2c3ncccc3C(=O)N2Cc2ccco2)c1 (stereo unspecified),2.6%,-5.5,?,-13.9,3.2%,-33.8%
SMILES,HP1b binding inh,Six1-Eya2 inh,BAZ2B inh,CtBP-E1A inh,TDP1 inh,JMJD2A Tudor inh
CC(Oc1ccccc1Cl)C(=O)Nc1ccc(S(=O)(=O)N2CCN(C)CC2)cc1 (stereo unspecified),-16.1%[57 µM],18.7,·,3.4,·,50.1µM*
CC(C)c1ccc(Nc2cc(C(=O)NCCc3ccccc3)c3ccccc3n2)cc1,24.7%,·,·,·,2.3%,-17.0%
Cc1ccc(OCC(=O)Nc2ccc(N3CCCC3)cc2)cc1C,?,-21.6,28.2µM*,-17.4,10.4%,31.6µM*
O=C(c1ccco1)N1CCN(CC2CC3C=CC2C3)CC1 (stereo unspecified),-62.7%,-0.5,50.1µM*,4.3,-3.1%,1.41µM*
Cc1c(Cl)cccc1NC(=O)Cc1cccs1,54.0%,1.2,3.3%,6.2,0.8%,0.0%
Nc1nn(-c2ccccc2)c(N)c1N=Nc1cccc(F)c1,?,-23.9,35.5µM*,-17.3,9.6%,35.5µM*
COc1cccc(/C=N\NC(=O)C2C(=O)NCC2c2ccccc2)c1O (stereo unspecified),38.3%,-86.5*,-1.5%,-89.8*,0.0%,9.1%
COc1cccc(-c2sc3ccc(OC)cc3c2-c2ccc(OCCN(C)C)cc2)c1,?,?,·,-18.9,11.2%,28.2µM*
Cc1ccc(NS(=O)(=O)c2cc3c(cc2-c2ccsc2)NC(=O)CO3)cc1C,·,·,·,·,0.2%,-28.6%
C#CCOCCOCCOCCNc1nc(N2CCN(C(=O)[C@H](CCC(=O)O)n3cc([C@@H](N)CCCCN)nn3)CC2)nc(N2CCN(C(=O)[C@H](CCC(=O)O)n3cc([C@@H](N)CCCCN)nn3)CC2)n1,-9.2%,-23.5,·,-23.2,0.4%,56.2µM*
O=C(O)Cc1ccccc1C(=O)O,36.8%,5.6,-4.1%,3.4,2.2%,-15.0%
COc1ccccc1NC(=O)CCS(=O)(=O)c1ccc2nc(C)sc2c1,33.4%,·,-1.5%,·,2.6%,10.6%
O=S(=O)(c1ccc(Oc2ccc3c(c2)OCO3)c(S(=O)(=O)N2CCOCC2)c1)N1CCOCC1,7.0%[57 µM],·,·,·,1.7%,-30.0%[57.1 µM]
COc1ccc2cc3cc(C(=O)NCc4cccs4)oc3nc2c1,38.4%,0.1,-32.7%,2.1,31.6µM*,-29.1%[57.1 µM]
O=S(=O)(c1ccc2[nH]c3c(c2c1)CCCCC3)N1CCN(c2cccc(Cl)c2)CC1,3.7%,·,-10.9%[57.1 µM],·,8.5%,?
Oc1c(Br)cc(Br)cc1/C=N/Nc1ccc(Cl)nn1,62.8%,-22.3,-10.2%,-18.4,·,?
C#CCOCCOCCOCCNc1nc(N2CCN(C(=O)C([C@@H](C)O)n3cc([C@@H](N)CCCCN)nn3)CC2)nc(N2CCN(C(=O)[C@H](CC(N)=O)n3cc(C(N)[C@@H](C)CC)nn3)CC2)n1 (stereo partly specified),31.7%,-8.0,·,-7.3,0.8%,?
COc1ccc(S(=O)(=O)N2CCN(c3ccc(Cl)c(Cl)c3)CC2)c2ccccc12,33.0%,·,-20.4%,·,0.6%,-3.4%
CC(C)c1ccc(NC(=O)c2cccc3c2C(=O)N(C2CCCCC2)C3)cc1,42.4%,·,·,·,0.0%,-3.0%
COC(=O)c1nnc(C(=O)N(C)Cc2ccccc2)c2[nH]c3ccccc3c12,·,·,·,·,5.0%,·
S=c1[nH]nc(C2CCCCC2)n1/N=C/C=C/c1ccccc1,-33.7%,-10.2,?,-7.4,7.8%,79.4µM*
